# Key:
# Assay in all cases: DAPPL (digital affinity profiling via proximity ligation, sequencing); 10 mM Tris-HCl pH 7.5, 50 mM NaCl, 1 mM DTT, 4% glycerol, room temperature, 30 min; GST-TFs on glutathione beads, 16-mer random dsDNA library, 0.1% formaldehyde crosslink after washing; high values mean tight binding
# [1] = target: T1, FLI1 (Homo sapiens, UniProt Q01543 1-452); conditions: protein: recombinant; tags: N-terminal GST; dsDNA, one strand shown
# T1 sequence: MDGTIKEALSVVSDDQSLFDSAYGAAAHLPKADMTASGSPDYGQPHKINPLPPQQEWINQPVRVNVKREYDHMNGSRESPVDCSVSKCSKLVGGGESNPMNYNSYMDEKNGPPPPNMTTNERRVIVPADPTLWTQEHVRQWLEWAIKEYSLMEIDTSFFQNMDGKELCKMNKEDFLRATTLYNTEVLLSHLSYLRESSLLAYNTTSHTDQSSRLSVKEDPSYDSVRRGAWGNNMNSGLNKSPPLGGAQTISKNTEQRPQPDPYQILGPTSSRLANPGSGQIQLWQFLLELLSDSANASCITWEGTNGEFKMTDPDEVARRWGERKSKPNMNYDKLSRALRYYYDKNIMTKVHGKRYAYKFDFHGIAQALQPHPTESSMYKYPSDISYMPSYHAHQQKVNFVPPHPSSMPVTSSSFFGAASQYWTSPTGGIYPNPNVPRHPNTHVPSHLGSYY
# Outline: (§1)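 The binding signal reported is, for every hexamer, its read frequency for a factor over its read frequency for the tag-only sample. Reads came from pools of yeast-expressed, GST-fused human transcription factors on glutathione beads, barcoded with DNA and mixed with that sample, which were incubated with 200 nmole of a random double-stranded 16-mer DNA library in Tris/NaCl/DTT/glycerol buffer at room temperature for 30 min. After washing, the pools were crosslinked with 0.1% formaldehyde, proximity-ligated with BsaI/T4 ligase for 1 h at 37 °C, PCR-amplified and sequenced on an Illumina NextSeq500.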
# [2] = target: T2, ELK1 (Homo sapiens, UniProt P19419 1-428); conditions: protein: recombinant; tags: N-terminal GST; dsDNA, one strand shown
# T2 sequence: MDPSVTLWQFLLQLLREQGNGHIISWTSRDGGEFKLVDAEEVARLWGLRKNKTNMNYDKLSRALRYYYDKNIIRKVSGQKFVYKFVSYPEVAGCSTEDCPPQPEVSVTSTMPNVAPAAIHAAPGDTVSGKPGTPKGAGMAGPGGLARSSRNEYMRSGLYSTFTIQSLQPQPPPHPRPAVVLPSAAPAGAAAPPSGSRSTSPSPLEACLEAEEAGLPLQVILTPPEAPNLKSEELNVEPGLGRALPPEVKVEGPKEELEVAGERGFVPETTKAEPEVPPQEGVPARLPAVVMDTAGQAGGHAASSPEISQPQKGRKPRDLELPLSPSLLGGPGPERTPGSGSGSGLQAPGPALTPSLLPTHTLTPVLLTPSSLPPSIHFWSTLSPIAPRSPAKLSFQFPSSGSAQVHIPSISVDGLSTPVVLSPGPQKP
# Outline: as §1
# [3] = target: T3, GABPA (Homo sapiens, UniProt Q06546 1-454); conditions: protein: recombinant; tags: N-terminal GST; dsDNA, one strand shown
# T3 sequence: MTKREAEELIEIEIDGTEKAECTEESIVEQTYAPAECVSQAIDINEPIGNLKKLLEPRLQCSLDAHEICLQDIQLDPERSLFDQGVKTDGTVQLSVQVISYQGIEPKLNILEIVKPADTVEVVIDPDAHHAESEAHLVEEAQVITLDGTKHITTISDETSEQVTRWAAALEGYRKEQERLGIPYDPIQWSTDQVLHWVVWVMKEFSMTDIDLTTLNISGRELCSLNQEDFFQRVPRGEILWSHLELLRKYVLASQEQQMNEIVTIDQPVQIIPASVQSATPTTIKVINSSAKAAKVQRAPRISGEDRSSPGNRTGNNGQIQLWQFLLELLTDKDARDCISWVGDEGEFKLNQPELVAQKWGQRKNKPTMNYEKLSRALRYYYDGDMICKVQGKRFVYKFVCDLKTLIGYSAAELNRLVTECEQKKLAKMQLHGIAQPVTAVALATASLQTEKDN
# Outline: as §1
# [4] = target: T4, ERG (Homo sapiens, UniProt P11308 1-479); conditions: protein: recombinant; tags: N-terminal GST; dsDNA, one strand shown
# T4 sequence: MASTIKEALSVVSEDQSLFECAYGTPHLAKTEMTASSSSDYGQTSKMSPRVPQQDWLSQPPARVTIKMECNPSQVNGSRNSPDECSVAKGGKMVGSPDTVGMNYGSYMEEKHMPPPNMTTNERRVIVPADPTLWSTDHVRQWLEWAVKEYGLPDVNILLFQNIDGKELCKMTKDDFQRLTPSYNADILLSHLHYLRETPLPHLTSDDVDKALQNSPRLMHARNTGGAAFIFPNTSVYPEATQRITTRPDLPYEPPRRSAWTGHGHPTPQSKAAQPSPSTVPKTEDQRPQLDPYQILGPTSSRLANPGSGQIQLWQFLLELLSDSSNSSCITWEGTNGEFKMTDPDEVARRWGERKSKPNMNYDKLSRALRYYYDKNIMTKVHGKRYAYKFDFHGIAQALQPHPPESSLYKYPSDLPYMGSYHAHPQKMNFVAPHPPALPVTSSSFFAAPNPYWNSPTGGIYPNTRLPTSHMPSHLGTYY
# Outline: as §1
# [5] = target: ELF1 (Homo sapiens, UniProt P32519 1-619); conditions: protein: recombinant; tags: N-terminal GST; dsDNA, one strand shown
# Outline: as §1
# [6] = target: T5, EHF (Homo sapiens, UniProt Q9NZC4 1-300); conditions: protein: recombinant; tags: N-terminal GST; dsDNA, one strand shown
# T5 sequence: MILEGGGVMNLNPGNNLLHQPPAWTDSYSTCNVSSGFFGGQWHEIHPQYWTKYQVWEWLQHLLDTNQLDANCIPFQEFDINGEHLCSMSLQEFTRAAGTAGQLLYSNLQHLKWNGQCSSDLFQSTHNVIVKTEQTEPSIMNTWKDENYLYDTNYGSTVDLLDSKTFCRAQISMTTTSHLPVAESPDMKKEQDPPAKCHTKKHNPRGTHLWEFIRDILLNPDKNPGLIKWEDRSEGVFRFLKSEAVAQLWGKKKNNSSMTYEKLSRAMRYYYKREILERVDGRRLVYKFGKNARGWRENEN
# Outline: as §1
# [7] = target: SPI1 (Homo sapiens, UniProt P17947 1-270); conditions: protein: recombinant; tags: N-terminal GST; dsDNA, one strand shown
# Outline: as §1
# [8] = target: SPIB (Homo sapiens, UniProt Q01892 1-262); conditions: protein: recombinant; tags: N-terminal GST; dsDNA, one strand shown
# Outline: as §1
# [9] = target: T6, ELK3 (Homo sapiens, UniProt P41970 1-407); conditions: protein: recombinant; tags: N-terminal GST; dsDNA, one strand shown
# T6 sequence: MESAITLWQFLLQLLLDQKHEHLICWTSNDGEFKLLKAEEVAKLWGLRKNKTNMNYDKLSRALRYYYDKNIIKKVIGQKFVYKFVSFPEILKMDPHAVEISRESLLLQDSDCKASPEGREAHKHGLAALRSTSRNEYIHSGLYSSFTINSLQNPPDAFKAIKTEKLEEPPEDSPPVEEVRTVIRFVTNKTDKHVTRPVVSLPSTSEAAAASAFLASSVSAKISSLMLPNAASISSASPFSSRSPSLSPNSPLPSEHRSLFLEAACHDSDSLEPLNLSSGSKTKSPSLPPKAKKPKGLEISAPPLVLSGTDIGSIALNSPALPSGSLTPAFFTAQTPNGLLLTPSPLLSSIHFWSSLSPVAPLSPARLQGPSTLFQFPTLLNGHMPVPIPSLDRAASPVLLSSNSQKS
# Outline: as §1
# [10] = target: T7, FEV (Homo sapiens, UniProt Q99581 1-238); conditions: protein: recombinant; tags: N-terminal GST; dsDNA, one strand shown
# T7 sequence: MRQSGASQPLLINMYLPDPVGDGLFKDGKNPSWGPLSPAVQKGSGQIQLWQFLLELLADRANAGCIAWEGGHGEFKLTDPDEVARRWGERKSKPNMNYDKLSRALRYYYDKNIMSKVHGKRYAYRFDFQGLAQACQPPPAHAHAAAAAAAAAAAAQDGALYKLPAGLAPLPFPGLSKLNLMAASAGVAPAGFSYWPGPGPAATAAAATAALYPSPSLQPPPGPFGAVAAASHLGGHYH
# Outline: as §1
# [11] = target: ETV5 (Homo sapiens, UniProt P41161 1-510); conditions: protein: recombinant; tags: N-terminal GST; dsDNA, one strand shown
# Outline: as §1
# [12] = target: HSF1 (Homo sapiens, UniProt Q00613 1-529); conditions: protein: recombinant; tags: N-terminal GST; chain copies: 3; dsDNA, one strand shown
# Outline: as §1
# [13] = target: T8, SPIC (Homo sapiens, UniProt Q8N5J4 1-248); conditions: protein: recombinant; tags: N-terminal GST; dsDNA, one strand shown
# T8 sequence: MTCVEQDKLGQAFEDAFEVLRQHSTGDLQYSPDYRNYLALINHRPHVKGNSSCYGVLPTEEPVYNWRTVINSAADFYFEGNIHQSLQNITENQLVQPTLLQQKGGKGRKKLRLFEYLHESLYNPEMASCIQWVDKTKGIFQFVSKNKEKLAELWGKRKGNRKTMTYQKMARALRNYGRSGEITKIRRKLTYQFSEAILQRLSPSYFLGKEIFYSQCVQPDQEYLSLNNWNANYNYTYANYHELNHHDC
# Outline: as §1
# [14] = target: ELF4 (Homo sapiens, UniProt Q99607 1-663); conditions: protein: recombinant; tags: N-terminal GST; dsDNA, one strand shown
# Outline: as §1
# [15] = target: T9, ELK4 (Homo sapiens, UniProt P28324-2 1-405); conditions: protein: recombinant; tags: N-terminal GST; dsDNA, one strand shown
# T9 sequence: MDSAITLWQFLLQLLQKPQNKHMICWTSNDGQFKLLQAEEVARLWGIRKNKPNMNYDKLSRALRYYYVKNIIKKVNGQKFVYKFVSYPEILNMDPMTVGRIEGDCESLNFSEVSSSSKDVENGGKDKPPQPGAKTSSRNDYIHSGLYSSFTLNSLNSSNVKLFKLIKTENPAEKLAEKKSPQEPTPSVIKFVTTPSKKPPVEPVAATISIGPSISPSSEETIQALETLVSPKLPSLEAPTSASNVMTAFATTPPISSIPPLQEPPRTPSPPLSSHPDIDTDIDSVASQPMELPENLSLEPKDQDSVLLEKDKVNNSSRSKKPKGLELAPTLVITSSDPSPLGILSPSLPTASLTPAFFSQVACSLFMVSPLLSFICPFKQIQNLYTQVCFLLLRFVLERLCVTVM
# Outline: as §1
# [16] = target: T10, ETV2 (Homo sapiens, UniProt O00321 1-342); conditions: protein: recombinant; tags: N-terminal GST; dsDNA, one strand shown
# T10 sequence: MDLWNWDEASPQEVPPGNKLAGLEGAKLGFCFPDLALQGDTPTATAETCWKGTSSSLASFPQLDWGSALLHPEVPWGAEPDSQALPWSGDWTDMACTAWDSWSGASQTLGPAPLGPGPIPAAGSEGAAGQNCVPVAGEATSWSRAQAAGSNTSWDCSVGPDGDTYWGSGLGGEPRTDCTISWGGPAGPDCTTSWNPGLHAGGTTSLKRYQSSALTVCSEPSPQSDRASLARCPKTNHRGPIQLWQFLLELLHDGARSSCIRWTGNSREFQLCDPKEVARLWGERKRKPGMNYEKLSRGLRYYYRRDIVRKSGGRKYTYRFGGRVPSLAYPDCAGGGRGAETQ
# Outline: as §1
# [17] = target: T11, ELF3 (Homo sapiens, UniProt P78545 1-371); conditions: protein: recombinant; tags: N-terminal GST; dsDNA, one strand shown
# T11 sequence: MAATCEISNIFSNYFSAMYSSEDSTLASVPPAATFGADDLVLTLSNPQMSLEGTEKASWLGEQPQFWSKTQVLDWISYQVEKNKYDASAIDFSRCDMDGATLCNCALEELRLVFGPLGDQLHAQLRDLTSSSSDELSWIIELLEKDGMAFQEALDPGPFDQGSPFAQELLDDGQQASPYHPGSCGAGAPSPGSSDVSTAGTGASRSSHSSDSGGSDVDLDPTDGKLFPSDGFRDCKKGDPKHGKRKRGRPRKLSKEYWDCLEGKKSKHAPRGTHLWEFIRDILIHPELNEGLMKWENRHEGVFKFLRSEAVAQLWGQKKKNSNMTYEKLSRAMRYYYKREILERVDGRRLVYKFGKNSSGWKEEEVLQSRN
# Outline: as §1
# [18] = target: CRX (Homo sapiens, UniProt O43186 1-299); conditions: protein: recombinant; tags: N-terminal GST; dsDNA, one strand shown
# Outline: as §1
# [19] = target: ETV1 (Homo sapiens, UniProt P50549 1-477); conditions: protein: recombinant; tags: N-terminal GST; dsDNA, one strand shown
# Outline: as §1
# Chain of ELF1 (P32519 whole entry): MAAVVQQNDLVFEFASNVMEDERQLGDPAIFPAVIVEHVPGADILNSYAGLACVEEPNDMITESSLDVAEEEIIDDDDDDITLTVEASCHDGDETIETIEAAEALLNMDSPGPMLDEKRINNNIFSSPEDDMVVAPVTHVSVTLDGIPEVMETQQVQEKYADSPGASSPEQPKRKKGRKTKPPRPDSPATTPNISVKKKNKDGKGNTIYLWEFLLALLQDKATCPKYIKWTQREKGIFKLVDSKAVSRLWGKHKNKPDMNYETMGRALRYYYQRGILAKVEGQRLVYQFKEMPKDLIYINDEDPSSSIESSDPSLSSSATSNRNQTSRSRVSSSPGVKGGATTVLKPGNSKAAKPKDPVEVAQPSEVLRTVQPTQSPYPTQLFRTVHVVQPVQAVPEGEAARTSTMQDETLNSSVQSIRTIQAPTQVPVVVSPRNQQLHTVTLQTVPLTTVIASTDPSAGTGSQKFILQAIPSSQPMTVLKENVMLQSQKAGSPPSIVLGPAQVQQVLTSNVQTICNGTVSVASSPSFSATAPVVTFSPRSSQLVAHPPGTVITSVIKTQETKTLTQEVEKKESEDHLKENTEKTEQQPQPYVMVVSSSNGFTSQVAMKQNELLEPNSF
# Chain of ETV1 (P50549 whole entry): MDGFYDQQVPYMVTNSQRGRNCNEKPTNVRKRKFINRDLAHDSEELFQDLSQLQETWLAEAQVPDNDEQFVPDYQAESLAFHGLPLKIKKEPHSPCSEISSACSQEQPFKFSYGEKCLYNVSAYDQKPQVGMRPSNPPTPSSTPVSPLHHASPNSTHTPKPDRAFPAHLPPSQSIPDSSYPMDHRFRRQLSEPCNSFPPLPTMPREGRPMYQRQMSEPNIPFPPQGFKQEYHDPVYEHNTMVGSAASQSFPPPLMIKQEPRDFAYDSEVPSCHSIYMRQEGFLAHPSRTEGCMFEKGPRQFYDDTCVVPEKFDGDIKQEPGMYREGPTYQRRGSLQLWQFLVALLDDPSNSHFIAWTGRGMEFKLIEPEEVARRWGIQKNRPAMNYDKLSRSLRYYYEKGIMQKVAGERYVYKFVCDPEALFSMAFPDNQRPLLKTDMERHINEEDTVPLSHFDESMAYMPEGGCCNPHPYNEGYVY
# Chain of ETV5 (P41161 whole entry): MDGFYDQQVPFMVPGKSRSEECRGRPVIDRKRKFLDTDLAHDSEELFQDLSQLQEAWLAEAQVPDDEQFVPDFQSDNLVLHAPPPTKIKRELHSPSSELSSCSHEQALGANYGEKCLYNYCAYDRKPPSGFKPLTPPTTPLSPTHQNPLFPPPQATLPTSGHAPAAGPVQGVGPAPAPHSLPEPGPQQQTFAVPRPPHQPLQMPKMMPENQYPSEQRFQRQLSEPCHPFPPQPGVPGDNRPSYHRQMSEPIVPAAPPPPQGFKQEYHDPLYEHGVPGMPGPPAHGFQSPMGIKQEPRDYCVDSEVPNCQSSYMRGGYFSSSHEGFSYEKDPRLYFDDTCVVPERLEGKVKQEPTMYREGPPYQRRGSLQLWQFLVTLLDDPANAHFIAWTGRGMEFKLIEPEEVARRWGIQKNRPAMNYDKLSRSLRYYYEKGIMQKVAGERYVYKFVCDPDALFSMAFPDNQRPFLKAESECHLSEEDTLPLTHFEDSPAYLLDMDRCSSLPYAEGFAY
# Chain of ELF4 (Q99607 whole entry): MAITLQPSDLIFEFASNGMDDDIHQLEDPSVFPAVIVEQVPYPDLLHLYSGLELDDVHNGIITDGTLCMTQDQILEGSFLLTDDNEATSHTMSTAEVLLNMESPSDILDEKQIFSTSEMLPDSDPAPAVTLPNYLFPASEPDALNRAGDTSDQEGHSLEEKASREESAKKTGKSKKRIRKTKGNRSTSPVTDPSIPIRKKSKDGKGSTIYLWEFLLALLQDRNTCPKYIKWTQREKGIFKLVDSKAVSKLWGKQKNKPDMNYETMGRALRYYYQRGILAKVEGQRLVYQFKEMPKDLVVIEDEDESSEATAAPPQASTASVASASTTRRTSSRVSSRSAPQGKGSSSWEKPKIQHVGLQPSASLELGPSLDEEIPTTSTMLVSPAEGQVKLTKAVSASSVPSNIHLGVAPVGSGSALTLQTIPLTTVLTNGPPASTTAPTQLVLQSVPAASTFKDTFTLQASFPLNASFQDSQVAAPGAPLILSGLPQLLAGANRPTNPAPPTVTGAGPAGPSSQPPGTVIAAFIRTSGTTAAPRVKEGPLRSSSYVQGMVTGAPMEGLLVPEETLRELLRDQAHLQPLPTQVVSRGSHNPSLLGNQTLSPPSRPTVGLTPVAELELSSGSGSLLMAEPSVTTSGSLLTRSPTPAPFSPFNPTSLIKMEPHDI
# Chain of HSF1 (Q00613 whole entry): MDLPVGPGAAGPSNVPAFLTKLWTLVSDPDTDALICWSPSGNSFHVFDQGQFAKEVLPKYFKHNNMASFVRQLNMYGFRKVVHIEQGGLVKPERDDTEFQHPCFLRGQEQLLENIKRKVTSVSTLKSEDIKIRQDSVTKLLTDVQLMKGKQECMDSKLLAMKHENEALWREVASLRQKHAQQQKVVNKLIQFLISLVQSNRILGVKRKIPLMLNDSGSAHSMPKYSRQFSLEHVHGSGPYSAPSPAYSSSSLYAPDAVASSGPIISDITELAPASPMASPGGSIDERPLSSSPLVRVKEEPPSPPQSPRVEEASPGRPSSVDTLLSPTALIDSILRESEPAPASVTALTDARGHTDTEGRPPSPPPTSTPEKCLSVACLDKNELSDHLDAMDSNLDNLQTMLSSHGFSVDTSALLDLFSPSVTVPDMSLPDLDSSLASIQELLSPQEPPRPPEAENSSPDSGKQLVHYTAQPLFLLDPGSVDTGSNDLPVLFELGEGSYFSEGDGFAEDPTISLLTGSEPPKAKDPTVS
# Chain of CRX (O43186 whole entry): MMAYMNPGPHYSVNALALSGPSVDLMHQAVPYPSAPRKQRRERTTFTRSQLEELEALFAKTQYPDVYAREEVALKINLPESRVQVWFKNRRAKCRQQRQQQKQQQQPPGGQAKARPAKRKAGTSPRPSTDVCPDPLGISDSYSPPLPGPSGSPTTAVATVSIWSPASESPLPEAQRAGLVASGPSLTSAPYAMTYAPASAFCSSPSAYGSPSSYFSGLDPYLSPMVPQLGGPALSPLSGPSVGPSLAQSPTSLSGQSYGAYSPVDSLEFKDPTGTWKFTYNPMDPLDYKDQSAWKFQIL
# Chain of SPIB (Q01892 whole entry): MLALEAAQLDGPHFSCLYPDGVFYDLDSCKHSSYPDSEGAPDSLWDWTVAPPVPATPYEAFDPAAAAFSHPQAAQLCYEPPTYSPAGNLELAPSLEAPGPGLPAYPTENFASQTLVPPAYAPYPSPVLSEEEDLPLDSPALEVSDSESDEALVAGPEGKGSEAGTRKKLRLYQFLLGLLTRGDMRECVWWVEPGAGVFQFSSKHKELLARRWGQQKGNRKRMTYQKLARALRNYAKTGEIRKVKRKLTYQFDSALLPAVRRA
sequence,measurement,setting,value
TTACAG,binding signal,[1],"1.19 fold enrichment (6-mer frequency, TF over GST control)"
same,binding signal,[2],"1.18 fold enrichment (6-mer frequency, TF over GST control)"
same,binding signal,[3],"1.15 fold enrichment (6-mer frequency, TF over GST control)"
same,binding signal,[4],"1.17 fold enrichment (6-mer frequency, TF over GST control)"
same,binding signal,[5],"1.22 fold enrichment (6-mer frequency, TF over GST control)"
same,binding signal,[6],"1.13 fold enrichment (6-mer frequency, TF over GST control)"
same,binding signal,[7],"1.11 fold enrichment (6-mer frequency, TF over GST control)"
same,binding signal,[8],"1.29 fold enrichment (6-mer frequency, TF over GST control)"
same,binding signal,[9],"1.17 fold enrichment (6-mer frequency, TF over GST control)"
same,binding signal,[10],"1.14 fold enrichment (6-mer frequency, TF over GST control)"
same,binding signal,[11],"1.2 fold enrichment (6-mer frequency, TF over GST control)"
same,binding signal,[12],"1.44 fold enrichment (6-mer frequency, TF over GST control)"
same,binding signal,[13],"1.3 fold enrichment (6-mer frequency, TF over GST control)"
same,binding signal,[14],"1.26 fold enrichment (6-mer frequency, TF over GST control)"
same,binding signal,[15],"1.37 fold enrichment (6-mer frequency, TF over GST control)"
same,binding signal,[16],"1.14 fold enrichment (6-mer frequency, TF over GST control)"
same,binding signal,[17],"1.38 fold enrichment (6-mer frequency, TF over GST control)"
same,binding signal,[18],"1.85 fold enrichment (6-mer frequency, TF over GST control)"
same,binding signal,[19],"1.2 fold enrichment (6-mer frequency, TF over GST control)"
